Results from PubChem BioAssay (NCATS).
Values joined by “and” are separate entries in the source; they are usually repeats but may differ in a detail not shown here. Equal values may be shown once. Results filed as inconclusive are left out. Active and inactive are the calls of the source. Unless noted, calls follow the shape of the dose curve; as a rule, active = well fitted curve in the direction sought with a large enough effect; inconclusive = small, poorly fitted or top-dose-only effect, or another doubt; inactive = no such curve, though single readings can be large; an effect the other way counts as inactive or inconclusive.

Columns and labels:
[1] = qHTS Assay for Lipid Storage Modulators (AID 1519; calls by dose curve; as to activity change, negative = inhibition: % is scaled to controls: 0 for no effect and ±100 for the full control effect); conditions: Drosophila S3 cells, BODIPY lipid droplet/cell ratio, laser cytometry, cells loaded with oleic acid
Procedure, shortened: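 Cells seeded at 5,000 per well were treated with compounds over a concentration series and loaded with oleic acid (400 uM, as added). Lipid droplet fluorescence (488 nm excitation, 500-530 nm channel) was read by laser-scanning cytometry and normalized to 20 uM Triacsin C.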

[2] = Cell Viability - LYMP2-002 (AID 977);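 also: compound exposure lasted 24 h at 37 °C; plate controls were DMSO only for no effect and 92 µM tetraoctylammonium bromide for full effect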
Procedure, shortened: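 Human lymphoblastoid LYMP2-002 cells, 2500 per well, exposed to compounds for 24 h at 37 C in complete medium; viability read as intracellular ATP by CellTiter-Glo luminescence, AC50 from Hill fits.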

[3] = Cell Viability - LYMP2-006 (AID 978); also: % is scaled to controls: 0 for no effect and ±100 for the full control effect; nearly all actives have a fitted effect of over 60% in size
Procedure, shortened: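 Concentration-dependent loss of intracellular ATP in a human lymphoblastoid line after 24 hr treatment at 37 C was measured by CellTiter-Glo luminescence, with AC50 values obtained from standard Hill-equation modelling.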

[4] = Cell Viability - LYMP2-007 (AID 979);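 also: cells exposed to compound for 24 h before reading; 0% = DMSO only and the negative end = 92 µM tetraoctylammonium bromide; nearly all actives have a fitted effect of over 60% in size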
Procedure, shortened: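 Human lymphoblastoid cells (2500/well) were plated in complete medium, incubated 5 hr at 37 C, then exposed to compounds for 24 hr at 37 C. Intracellular ATP was read by CellTiter-Glo luminescence after 30 min at room temperature; AC50 from Hill fits.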

[5] = Cell Viability - LYMP2-008 (AID 980); also: % is scaled to controls: 0 for no effect and ±100 for the full control effect; nearly all actives have a fitted effect of over 60% in size
Procedure, shortened: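 Human lymphoblastoid cells (2500/well) were plated, held 5 hr at 37 C, then exposed to compounds for 24 hr at 37 C in complete medium. Intracellular ATP was read by CellTiter-Glo luminescence; AC50 from Hill-fitted concentration-response.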

[6] = Cell Viability - LYMP2-010 (AID 981); also: % is scaled to controls: 0 for no effect and ±100 for the full control effect; nearly all actives have a fitted effect of over 55% in size
Procedure, shortened: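 Human lymphoblastoid LYMP2-010 cells (2500/well) were preincubated 5 hr at 37 C, then exposed to compounds for 24 hr at 37 C in complete medium. Intracellular ATP was measured by CellTiter-Glo luminescence after 30 min at room temperature; AC50 from Hill-fitted concentration-response.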

[7] = Cell Viability - LYMP2-012 (AID 982);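 also: cellular ATP by luciferase luminescence where a drop means cytotoxicity; cells exposed to compound for one day before reading; 0% = DMSO only and full loss = 92 µM tetraoctylammonium bromide; nearly all actives have a fitted effect of over 55% in size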
[8] = Cell Viability - LYMP2-014 (AID 983);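 also: plate controls were DMSO only for no effect and 92 µM tetraoctylammonium bromide for full effect; nearly all actives have a fitted effect of over 50% in size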
Procedure, shortened: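 Human lymphoblastoid cells (2500/well) were pre-incubated 5 hr at 37 C, then exposed to compounds in complete medium for 24 hr at 37 C. Intracellular ATP was read by CellTiter-Glo luminescence after 30 min at room temperature; AC50 from Hill fits.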

[9] = Cell Viability - LYMP2-016 (AID 984); also: % is scaled to controls: 0 for no effect and ±100 for the full control effect; nearly all actives have a fitted effect of over 55% in size
Procedure, shortened: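 Acute toxicity in a Coriell human lymphoblastoid line is scored as loss of intracellular ATP over 24 h of treatment in complete medium. CellTiter-Glo signal is fitted across concentrations with the Hill equation to give AC50.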

[10] = Cell Viability - LYMP2-018 (AID 985);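 also: compound exposure lasted 24 hr at 37 °C; plate controls were DMSO only for no effect and tetraoctylammonium bromide at 92 µM for full effect; nearly all actives have a fitted effect of over 50% in size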
Procedure, shortened: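 Human lymphoblastoid cells (2500/well) were pre-incubated 5 hr at 37 C, then exposed to compounds for 24 hr at 37 C in complete medium. Viability was read as intracellular ATP by CellTiter-Glo luminescence; AC50 values came from Hill-equation fits.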

[11] = Cell Viability - LYMP2-020 (AID 986);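 also: plate controls were DMSO only for no effect and tetraoctylammonium bromide at 92 µM for full effect; nearly all actives have a fitted effect of over 55% in size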
Procedure, shortened: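 Human lymphoblastoid cells, 2500/well, were pre-incubated 5 hr at 37 C, then exposed to compounds for 24 hr at 37 C in complete medium. Intracellular ATP was read by CellTiter-Glo luminescence, and AC50 was derived by Hill fitting of concentration-response data.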

[12] = Cell Viability - LYMP2-022 (AID 987)
Procedure, shortened: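 Human lymphoblastoid cells, 2500/well, preincubated 5 hr at 37 C, then exposed to compounds over a concentration range for 24 hr at 37 C in complete medium. Viability read as intracellular ATP by CellTiter-Glo luminescence after 30 min at room temperature; AC50 from Hill fits.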

[13] = Cell Viability - LYMP2-024 (AID 988);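 also: plate controls were DMSO only for no effect and 92 µM tetraoctylammonium bromide for full effect; nearly all actives have a fitted effect of over 60% in size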
Procedure, shortened: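 Human lymphoblastoid cells (2500/well) in complete medium were preincubated 5 hr at 37 C, then exposed to compounds for 24 hr at 37 C. Intracellular ATP was read by CellTiter-Glo luminescence; AC50 from Hill-equation fits of concentration-response data.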

[14] = Cell Viability - LYMP2-026 (AID 989); also: % is scaled to controls: 0 for no effect and ±100 for the full control effect; nearly all actives have a fitted effect of over 50% in size
Procedure, shortened: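 Human lymphoblastoid cells (2500/well) in complete medium were preincubated 5 hr at 37 C, then exposed to compounds for 24 hr at 37 C. Cellular ATP was read by CellTiter-Glo luminescence; AC50 from Hill-equation fits of concentration-response data.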

[15] = Cell Viability - LYMP1-002 - Assay at 24 hr (AID 993); also: % is scaled to controls: 0 for no effect and ±100 for the full control effect
Procedure, shortened: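 Human lymphoblastoid LYMP1-002 cells, 2500/well in complete medium, were treated with compounds for 24 h at 37 C; intracellular ATP was read by CellTiter-Glo luminescence. AC50 values came from Hill-equation fits of qHTS concentration-response data.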

[16] = Cell Viability - LYMP1-002 - Assay at 40 hr (AID 994)
Procedure, shortened: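 Human lymphoblastoid cells, 2500/well in complete medium, were preincubated 5 hr at 37 C, then exposed to compounds for 40 hr at 37 C. Intracellular ATP was read by CellTiter-Glo luminescence after 30 min at room temperature; AC50 from Hill-equation fits.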

[17] = target: Alpha-galactosidase A (Homo sapiens) (UniProt P06280); assay: Counterscreen for Glucocerebrosidase Inhibitors: qHTS Assay for Human alpha-Galactosidase at pH 4.5 (AID 992); also: 0% is about no effect
Procedure, shortened: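 Quantitative HTS: compounds tested from 0.7 nM up to 77 uM against 2 nM enzyme with 80 uM 4-MU alpha-D-galactopyranoside. The 20 min room-temperature reaction is stopped with 1M NaOH/1M glycine, pH 10.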

[18] = target: alpha-glucosidase (Oryza sativa, rice) (UniProt Q653V4); assay: Counterscreen for Glucocerebrosidase Inhibitors: qHTS Assay for Rice alpha-Glucosidase at pH 5.0 (AID 997);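 also: 0% = full activity with enzyme and -100% = basal without enzyme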
Procedure, shortened: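 Rice alpha-glucosidase (4 nM final) with 400 uM 4-methylumbelliferyl-alpha-D-glucopyranoside in citrate buffer pH 5.0, 20 min at room temperature, stopped at pH 10; fluorescence 365/440 nm, compounds 0.7 nM–77 uM, AC50 from Hill fits.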

[19] = measured here: cell count channel max response
[20] = measured here: lipid channel max response

Alpha-galactosidase A (Homo sapiens), sequence (P06280 whole entry, looked up): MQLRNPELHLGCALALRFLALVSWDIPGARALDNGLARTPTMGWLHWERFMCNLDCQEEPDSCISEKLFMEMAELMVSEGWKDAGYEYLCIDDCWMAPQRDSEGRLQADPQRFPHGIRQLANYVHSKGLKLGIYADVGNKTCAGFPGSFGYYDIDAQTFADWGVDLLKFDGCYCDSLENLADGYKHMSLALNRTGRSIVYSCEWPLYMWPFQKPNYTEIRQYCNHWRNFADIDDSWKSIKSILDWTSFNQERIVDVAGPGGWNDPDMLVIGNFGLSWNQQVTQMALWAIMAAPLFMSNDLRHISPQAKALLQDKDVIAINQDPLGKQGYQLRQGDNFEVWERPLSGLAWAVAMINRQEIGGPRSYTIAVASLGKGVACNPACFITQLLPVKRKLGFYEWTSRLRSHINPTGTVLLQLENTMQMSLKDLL

CCN(CC)CCNc1ccc(CO)c2sc3ccccc3c(=O)c12
-16.8% and -5.8%: max response [1, 20]
inactive: activity change, negative = inhibition ([1]; at 25.7 µM (top of the series)) -5.73% | activity change, negative = inhibition ([1]; at 57.5 µM (top of the series)) -11.5%
-10.2% and 2.62%: max response [1, 19]

OC[C@H]1O[C@@H]2O[C@H]3[C@H](O)[C@@H](O)[C@@H](O[C@H]4[C@H](O)[C@@H](O)[C@@H](O[C@H]5[C@H](O)[C@@H](O)[C@@H](O[C@H]6[C@H](O)[C@@H](O)[C@@H](O[C@H]7[C@H](O)[C@@H](O)[C@@H](O[C@H]8[C@H](O)[C@@H](O)[C@@H](O[C@H]1[C@H](O)[C@H]2O)O[C@@H]8CO)O[C@@H]7CO)O[C@@H]6CO)O[C@@H]5CO)O[C@@H]4CO)O[C@@H]3CO
inactive: outcome [2] | outcome [3] | outcome [4] | outcome [5] | outcome [6] | outcome [7] | outcome [8] | outcome [9] | Potency [10] | Potency [11] | outcome [12] | Potency [13] | outcome [14] | outcome [15] | Potency [16]

O=C(O)c1ccc(S(=O)(=O)N(Cl)Cl)cc1
17.1%: max response [1, 19]
34.6%: max response [1, 20]
inactive: outcome [2] | outcome [3] | outcome [4] | outcome [5] | outcome [6] | outcome [7] | outcome [8] | outcome [9] | Potency [10] | Potency [11] | outcome [12] | Potency [13] | outcome [14] | outcome [15] | Potency [16] | activity change, negative = inhibition ([1]; at 57.5 µM (top of the series)) 9.84%

C=C[C@H]1CN2CC[C@H]1C[C@@H]2[C@@H](O)c1ccnc2ccc(OC)cc12
inactive: outcome [2] | outcome [3] | outcome [4] | outcome [5] | outcome [6] | outcome [7] | outcome [8] | outcome [9] | Potency [11] | outcome [12] | Potency [13] | outcome [14] | outcome [15] | Potency [16]

NS(=O)(=O)Cc1noc2ccccc12
inactive: outcome [17] | outcome [18]

CCCCC(CC)COC(=O)c1ccc(N(C)C)cc1 (stereo not given)
inactive: outcome [2] | outcome [3] | outcome [4] | outcome [5] | outcome [6] | outcome [7] | outcome [8] | outcome [9] | Potency [10] | Potency [11] | outcome [12] | Potency [13] | outcome [14] | outcome [15] | Potency [16]

NCCNc1cccc2ccccc12
inactive: outcome [2] | outcome [3] | outcome [4] | outcome [5] | outcome [6] | outcome [7] | outcome [8] | outcome [9] | Potency [10] | Potency [13] | outcome [14] | outcome [15] | Potency [16]

CCCN(CCC)S(=O)(=O)c1ccc(C(=O)O)cc1
0.958% and 6.83%: max response [1, 19]
0.939% and 10.4%: max response [1, 20]
inactive: outcome [2] | outcome [3] | outcome [4] | outcome [5] | outcome [6] | outcome [7] | outcome [8] | outcome [9] | Potency [10] | Potency [11] | outcome [12] | Potency [13] | outcome [14] | outcome [15] | Potency [16] | activity change, negative = inhibition ([1]; at 25.7 µM (top of the series)) -2.1% | activity change, negative = inhibition ([1]; at 57.5 µM (top of the series)) 1.2%
